The source of these data is PubChem BioAssay.

Each structure is given as a SMILES string. Entries with a potency or affinity are not part of this list. Records with an inconclusive call do not appear. Calls of active or inactive are those of the source.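 The calls were made as follows, unless noted: active = fitted dose curve reaches 40% lysis signal rise at or below the highest valid concentration tested for that sample; inconclusive = flat fit between 30% and 70%, or poor curve fit; inactive = signal falls, stays flat within 30%, or no crossing.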

One assay is described as follows: fungal growth arrest, C. neoformans – Alamar Blue, cherry-picks, dose response (AID 686998;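 active = falling signal with fitted half-maximal potency no higher than twice the top valid tested dose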). To be noted: Cryptococcus neoformans growth, 24 h; series mostly up to 35 µM.
For the molecule `CO[C@@H](CN(C)Cc1cc(F)ccc1F)[C@@H](C)CN([C@H](C)CO)S(=O)(=O)c1ccc(F)cc1`, the call was inactive.

As for `O=C(CN1CCOCC1)N1CC[C@@H]2[C@@H](CO)Nc3ccc(-c4ccccc4F)cc3[C@@H]21`, the outcome was inactive.

Regarding `C[C@@H]1CN([C@H](C)CO)C(=O)c2cccc(NC(=O)Nc3ccccc3)c2O[C@@H]1CN(C)Cc1ccc(Cl)c(Cl)c1`, the outcome was inactive.

For `CN1C(=O)c2cc(NC(=O)Nc3ccc(Cl)cc3)ccc2OC[C@H]2O[C@@H](CC(=O)NCCN3CCCCC3)CC[C@@H]21`, the molecule was called inactive.

Consider `C[C@@H]1CN([C@@H](C)CO)S(=O)(=O)c2ccc(C#CC3CC3)cc2O[C@H]1CN(C)CC1CCOCC1`, for which the call was inactive.

`C[C@@H]1CCCCO[C@H](CN(C)Cc2ccc3c(c2)OCO3)[C@H](C)CN([C@H](C)CO)C(=O)c2cc(NC(=O)Nc3cccc4ccccc34)ccc2O1`: the result was inactive.

Consider `N#Cc1ccc(-c2ccc3c(c2)[C@H]2[C@H](CCN2C(=O)Cc2ccccc2)[C@@H](CO)N3)cc1`, for which the result was inactive.

The next assay is described as follows: C. neoformans lysis by adenylate kinase leakage – AK release luminescence, cherry-picks, dose response (AID 687000).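 Also: luminescent detection of adenylate kinase leaking from lysed yeast.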 The following applies: 4 h, 100% = twice the neutral-control signal; series mostly up to 15 µM.
For the molecule `C[C@@H]1CN([C@@H](C)CO)C(=O)c2cccc(NS(C)(=O)=O)c2O[C@@H]1CN(C)C(=O)Nc1ccc2c(c1)OCO2`, the molecule was called inactive.

As to `CCCC#Cc1ccc2c(c1)O[C@H](CN(C)CCC)[C@H](C)CN([C@@H](C)CO)S2(=O)=O`, the outcome was inactive.

Regarding `CCC(=O)N(C)C[C@H]1Oc2cc(-c3ccccc3)ccc2S(=O)(=O)N([C@H](C)CO)C[C@H]1C`, the molecule was called inactive.

For `CO[C@H]1CN(C)C(=O)c2cc(NS(=O)(=O)CC(F)(F)F)ccc2OC[C@@H](C)N(Cc2cccnc2)C[C@@H]1C`, the result was inactive.

Take `CCCN1CCCC[C@H]1C(=O)Nc1c(C)cccc1C`: the molecule was called inactive.

`COc1ccccc1C(=O)Nc1ccc2c(c1)C(=O)N(C)C[C@H](OC)[C@@H](C)CN(CC1CC1)[C@@H](C)CO2`: the molecule was called inactive.

As for `CC(C)NC(=O)Nc1ccc2c(c1)C(=O)N([C@@H](C)CO)C[C@H](C)[C@@H](CN(C)Cc1ccc3c(c1)OCO3)OCCCC[C@@H](C)O2`, the molecule was classed as inactive.

`C[C@@H]1CN([C@@H](C)CO)C(=O)c2c(c3ccccc3n2C)-c2ccccc2CO[C@@H]1CN(C)S(=O)(=O)c1ccc(Cl)cc1`: the outcome was inactive.

Consider `C[C@@H]1CN([C@@H](C)CO)C(=O)CCCn2nncc2CO[C@@H]1CN(C)Cc1cccc(C(F)(F)F)c1`, for which the molecule was classed as inactive.

Consider `C[C@@H](NC(=O)C[C@@H]1CC[C@@H]2[C@H](COC[C@H](O)CN2Cc2cc(F)ccc2F)O1)c1ccccc1`, for which the call was inactive.

As to `COc1cc(C(=O)Oc2ccccc2N)cc(OC)c1OC`, the molecule was classed as inactive.

Take `COc1cccc(-c2cn(CC[C@@H]3CC[C@@H](NC(C)=O)[C@H](CO)O3)nn2)c1`: the result was inactive.

For `O=S(=O)(c1ccc(F)cc1)N1C[C@@H]2[C@H](c3ccccc31)[C@@H](CO)N2Cc1ccccc1Cl`, the molecule was called inactive.

On to `COc1cccc(S(=O)(=O)Nc2ccc3c(c2)OC[C@H](C)NC[C@@H](C)[C@H](OC)CN(C)C3=O)c1`, for which the call was inactive.

Turning to `CC(C)NC(=O)Nc1ccc2c(c1)CC(=O)N([C@@H](C)CO)C[C@@H](C)[C@@H](CN(C)Cc1ccc(Oc3ccccc3)cc1)O2`, the result was inactive.

For `C[C@@H]1CN([C@H](C)CO)C(=O)c2c(c3ccccc3n2C)-c2ccccc2CO[C@H]1CN(C)S(=O)(=O)c1ccc(Cl)cc1`, the result was inactive.

Turning to `COc1cccc(S(=O)(=O)N2C[C@@H](O)COC[C@H]3O[C@H](CC(=O)Nc4ccccc4)CC[C@@H]32)c1`, the result was inactive.

Regarding `O=C1CCC(C(=O)Nc2cccc(C(F)(F)F)c2)N1` (stereo unspecified), the result was inactive.

On to `C[C@H]1CCCCO[C@H](CN(C)C(=O)Nc2ccc(F)cc2)[C@@H](C)CN([C@@H](C)CO)C(=O)c2cc(NS(=O)(=O)c3ccc(Cl)cc3)ccc2O1`, for which the call was inactive.

For the molecule `COc1ccc(C#Cc2ccc3c(c2)O[C@@H](CN(C)C(C)=O)[C@@H](C)CN([C@H](C)CO)S3(=O)=O)cc1`, the call was inactive.

For `CC(C)NC(=O)Nc1ccc2c(c1)CC(=O)N([C@H](C)CO)C[C@H](C)[C@H](CN(C)S(=O)(=O)c1ccc(Cl)cc1)O2`, the outcome was inactive.

In the case of `C[C@H]1CN([C@@H](C)CO)S(=O)(=O)c2ccc(C#Cc3cccc(F)c3)cc2O[C@@H]1CN(C)C(=O)NC1CCCCC1`, the molecule was called inactive.

`O=C(Nc1ccccc1)N1CCCCN2[C@H](CO)[C@@H](c3ccc(C#CC4CC4)cc3)[C@@H]2C1`: the result was inactive.

`O=C(C1CCOCC1)N1CC[C@@H]2[C@H]1c1cc(Br)ccc1N[C@@H]2CO`: the call was inactive.
